# Measured values: PubChem BioAssay (EPA / NIEHS)
# Where “and” joins values, the source holds several entries; their conditions need not be identical. Equal entries are not always repeated. Calls of active or inactive are those of the source. Rule for the calls: active = hit-call score of the fitted dose curve at least 0.9, where 1 is the maximum; inactive = score below 0.9.
# Read-out: Interleukin 17F (IL17F), IL17F (gene 112744)
# Assay: BSK_BT_xIL17F: BioMAP Diversity Plus: BT Assay for Interleukin 17F (IL17F) Biomarker Activity (AID 2284243)
# Details: primary human B cells with PBMC
# Experimental: BSK_BT is a cell-based, multiplexed-readout assay that uses B cell and peripheral blood mononuclear cells, a human vascular primary cell co-culture, with measurements taken at 24 hours after chemical dosing in a microplate: 96-well plate.BSK_BT_xIL17F is an assay component measured in the BSK_BT assay. It measures secreted IL-17F related to regulation of gene expression using LumineX xMAP technology.Data from the assay component BSK_BT_xIL17F was analyzed at the endpoint, BSK_BT_xIL17F, in the positive analysis fitting direction relative to DMSO as the negative control and baseline of activity. Using a type of cytokine quantitation reporter, gain or loss-of-signal activity can be used to understand protein changes. To generalize the intended target to other relatable targets, this assay endpoint is annotated to the 'cytokine' intended target family, where the subfamily is 'interleukins'.
# The levels of cell surface (or secreted, indicated by the prefix "s") biomarker endpoints were measured by ELISA. Overt cytotoxicity to cells in confluent adherent cultures (all systems other than the BT system) was assessed by measuring total protein levels using sulforhodamine B (SRB) staining in parallel cultures at the time of biomarker measurements, indicated as SRB endpoints. For proliferation assays for adherent cell types, individual cell types are cultured at sub-confluence and relative cell numbers quantified by SRB staining at time points optimized for each system (48 h: 3C and CASM3C systems; 72 h: BT and HDF3CGF systems; 96 h: SAg system). SRB was performed by staining cells with 0.1% SRB after fixation with 10% TCA and reading wells at 560 nm.Viability and proliferation of PBMC (T cells) was quantified by Alamar Blue reduction for the SAg and BT systems. For PBMC viability (referred to as PBMC Cytotoxicity within the assay endpoint names), cells were plated (75,000/well in a 96-well plate) and then chemical samples added for 1 h before addition of activators, SEB and TSST-1 (20 ng/mL final concentration each). Cells were incubated for 90 h. Then, Alamar Blue (20 uL/well) (Invitrogen, Cat DAL1100) was added for 6 h, and the plates were read with a fluorescence microplate reader at 546/580 nm (excitation/emission). For PBMC proliferation, cells were plated and activated as above but incubated for only 16 h prior to addition of Alamar Blue. Plates were read after 6 h.
SMILES,outcome,AC50
Clc1ccc(-c2ccccc2)cc1,inactive,–
CC(C)(C)C(O)C(Oc1ccc(-c2ccccc2)cc1)n1cncn1 (stereo not given),inactive,–
O=C1C(Cl)=C(Cl)C(=O)C(Cl)=C1Cl,–,28.8 µM (active)
c1ccc(Nc2ccc3ccccc3c2)cc1,–,30.8 µM (active)
O=c1c2ccccc2c(=O)c2c1cc(Cl)c1[nH]c3c([nH]c12)c(Cl)cc1c(=O)c2ccccc2c(=O)c13,inactive,–
O=C1C=CC(=O)C=C1,–,29.2 µM (active)
CCc1cc(C)cc(CC)c1-c1c(OC(=O)C(C)(C)C)n2n(c1=O)CCOCC2,inactive,–
CC(C)CCCCCCCOP(=O)(Oc1ccccc1)Oc1ccccc1,–,25.5 µM (active)
COC(C)(C)CCC[C@H](C)C/C=C/C(C)=C/C(=O)OC(C)C,–,24.4 µM (active)
CC(=O)/C=C/c1ccccc1,–,20 µM (active)
CCCOC(=O)c1ccccc1C(=O)OCCC,inactive,–
O=P1(NCCCl)OCCCN1CCCl (stereo not given),inactive,–
C=CCN(CC=C)C(=O)C(Cl)Cl,inactive,–
CNC(=O)Oc1cc(C)c(SC)c(C)c1,–,20 µM (active)
Oc1cc(Cl)ccc1Cl,inactive,–
CCCCCCCCCCCC#N,inactive,–
O=c1[nH]c(Cl)c(Cl)cc1Cl,inactive,–
CC(C)(c1cc(Cl)c(O)c(Cl)c1)c1cc(Cl)c(O)c(Cl)c1,inactive,–
O=C(O)CCCc1ccc(N(CCCl)CCCl)cc1,–,20 µM (active) and 15.2 µM (active)
Cc1ccc(OP(=O)(Oc2ccc(C)cc2)Oc2ccc(C)cc2)cc1 (tested in a mixture with another compound),–,24.6 µM (active)
CC(C)COP(=O)(OCC(C)C)OCC(C)C,inactive,–
CC(C)(C)C(=O)CCl,inactive,–
Nc1ccc(-c2ccc(N)c(N)c2)cc1N,–,23.6 µM (active)
C=CC(=O)OCC(CC)CCCC (stereo not given),inactive,–
COCC(=O)N(c1c(C)cccc1C)N1CCOC1=O,inactive,–
CCC(C)c1cc([N+](=O)[O-])cc([N+](=O)[O-])c1OC(=O)C=C(C)C (stereo not given),–,29.3 µM (active)
O=S(=O)(c1ccccc1)c1ccccc1,inactive,–
CC1(C)[C@H](C(=O)O[C@H](C#N)c2cccc(Oc3ccccc3)c2)[C@@H]1C=C(Br)Br,–,28.7 µM (active) and 20 µM (active)
O=[N+]([O-])C=Cc1ccccc1,–,5.05 µM (active)
CC(C)CCCCCCCOC(=O)c1ccccc1C(=O)OCCCCCCCC(C)C,inactive,–
